PubChem BioAssay (EPA / NIEHS)
Results filed as inconclusive are left out. The source made the active and inactive calls. How the source made its calls, unless noted: active means hit-call score of the fitted dose curve at least 0.9, where 1 is the maximum; inconclusive means response in the unintended direction; inactive means score below 0.9.

Assays:
[1] = TOX21_p53_BLA_p2_viability: Viability Assessment in the Tox21 HCT-116 p53 Agonism Beta-lactamase Assay, Phase 2 (AID 2283591);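 further: actives lower the ATP signal meaning cytotoxicity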
Outline: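 Cytotoxicity readout: CellTiter-Glo ATP luminescence, 30 min at room temperature, after the beta-lactamase read. Cells were HCT116 exposed 16 h at 37C to compounds pin-transferred at 217-fold dilution from DMSO stocks.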

[2] = target: Cellular tumor antigen p53 (Homo sapiens) (UniProt P04637); assay: TOX21_p53_BLA_p2_ratio: Tox21 HCT-116 p53 Agonism Beta-lactamase Assay, Ratio, Phase 2 (AID 2283592)
Cellular tumor antigen p53 (Homo sapiens), sequence (P04637 whole entry, looked up): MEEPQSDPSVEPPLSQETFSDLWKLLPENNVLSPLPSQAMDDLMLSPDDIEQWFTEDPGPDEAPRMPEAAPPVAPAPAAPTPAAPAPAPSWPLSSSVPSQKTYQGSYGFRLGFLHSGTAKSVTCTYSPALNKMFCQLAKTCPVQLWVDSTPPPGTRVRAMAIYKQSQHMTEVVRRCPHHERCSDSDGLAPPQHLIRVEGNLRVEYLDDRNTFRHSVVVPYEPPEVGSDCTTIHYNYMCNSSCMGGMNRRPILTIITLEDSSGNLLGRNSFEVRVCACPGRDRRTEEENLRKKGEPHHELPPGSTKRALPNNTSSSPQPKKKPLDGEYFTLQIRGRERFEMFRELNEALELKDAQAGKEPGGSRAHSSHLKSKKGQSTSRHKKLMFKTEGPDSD
Outline: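 An inducible beta-lactamase reporter in HCT116 cells signals p53 pathway activation. After 16 h chemical exposure at 37C, cells load CCF4-AM substrate for 2 h at room temperature; activity is the cleaved/uncleaved emission ratio relative to DMSO.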

[3] = TOX21_p53_BLA_p3_viability: Viability Assessment in the Tox21 HCT-116 p53 Agonism Beta-lactamase Assay, Phase 3 (AID 2283593);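 further: cells exposed to compound for 16 h before reading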
Outline: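 Cellular ATP was quantified by CellTiter-Glo luminescence, read after 30 min at room temperature. Beforehand, HCT116 cells (4000/well) received compound 5 h post-seeding, 217-fold diluted from DMSO, then incubated 16 h at 37C.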

[4] = target: Cellular tumor antigen p53 (Homo sapiens) (UniProt P04637); assay: TOX21_p53_BLA_p3_ratio: Tox21 HCT-116 p53 Agonism Beta-lactamase Assay, Ratio, Phase 3 (AID 2283596)
Outline: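 HCT116 p53-bla cells (4000/well) given compound in DMSO (217-fold dilution) after 5 h, incubated 16 h at 37C. CCF4-AM substrate 2 h at room temperature; 460/530 nm emission ratio, gain fitted against DMSO.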

[5] = target: Cellular tumor antigen p53 (Homo sapiens) (UniProt P04637); assay: TOX21_p53_BLA_p5_ratio: Tox21 HCT-116 p53 Agonism Beta-lactamase Assay, Ratio, Phase 5 (AID 2283599)
Outline: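 Beta-lactamase reporter ratio (blue 460 nm over green 530 nm, 405 nm excitation) after 2 h CCF4-AM loading, in HCT-116 cells exposed 16 h at 37 C to compounds pinned at 217-fold dilution. Increases relative to DMSO baseline scored.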

[6] = target: Cellular tumor antigen p53 (Homo sapiens) (UniProt P04637); assay: TOX21_p53_BLA_p4_ratio: Tox21 HCT-116 p53 Agonism Beta-lactamase Assay, Ratio, Phase 4 (AID 2283601)
Outline: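 Signal is the blue/green (460nm/530nm) ratio of cleaved versus uncleaved CCF4-AM substrate, read after 2 h substrate loading. Cells were HCT116 carrying the p53-responsive beta-lactamase reporter, dosed 16 h at 37C, 5% CO2; CellTiter-Glo measured in parallel.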

[7] = TOX21_p53_BLA_p4_viability: Viability Assessment in the Tox21 HCT-116 p53 Agonism Beta-lactamase Assay, Phase 4 (AID 2283597);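 further: hits lower the luminescence signal meaning cytotoxicity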
Outline: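 Compound exposure of HCT116 cells lasts 16 h at 37C, 5% CO2, with DMSO stocks diluted 217-fold. Cellular ATP is then quantified by CellTiter-Glo luminescence after 30 min at room temperature.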

[8] = TOX21_p53_BLA_p5_viability: Viability Assessment in the Tox21 HCT-116 p53 Agonism Beta-lactamase Assay, Phase 5 (AID 2283600)
Outline: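 Counter-readout for cytotoxicity: ATP-dependent luminescence from CellTiter-Glo, read in the beta-lactamase wells after 30 min at RT, following a 16 h compound exposure at 37C.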

PGR (gene 5241) [9] = target: PGR (gene 5241) (UniProt P06401); assay: TOX21_PR_BLA_Followup_Agonist_ratio: Tox21 HEK293 Progesterone Receptor (PR) Agonism Beta-lactamase Follow-Up Assay, Ratio (AID 2283933)
PGR (gene 5241), sequence (P06401 whole entry, looked up): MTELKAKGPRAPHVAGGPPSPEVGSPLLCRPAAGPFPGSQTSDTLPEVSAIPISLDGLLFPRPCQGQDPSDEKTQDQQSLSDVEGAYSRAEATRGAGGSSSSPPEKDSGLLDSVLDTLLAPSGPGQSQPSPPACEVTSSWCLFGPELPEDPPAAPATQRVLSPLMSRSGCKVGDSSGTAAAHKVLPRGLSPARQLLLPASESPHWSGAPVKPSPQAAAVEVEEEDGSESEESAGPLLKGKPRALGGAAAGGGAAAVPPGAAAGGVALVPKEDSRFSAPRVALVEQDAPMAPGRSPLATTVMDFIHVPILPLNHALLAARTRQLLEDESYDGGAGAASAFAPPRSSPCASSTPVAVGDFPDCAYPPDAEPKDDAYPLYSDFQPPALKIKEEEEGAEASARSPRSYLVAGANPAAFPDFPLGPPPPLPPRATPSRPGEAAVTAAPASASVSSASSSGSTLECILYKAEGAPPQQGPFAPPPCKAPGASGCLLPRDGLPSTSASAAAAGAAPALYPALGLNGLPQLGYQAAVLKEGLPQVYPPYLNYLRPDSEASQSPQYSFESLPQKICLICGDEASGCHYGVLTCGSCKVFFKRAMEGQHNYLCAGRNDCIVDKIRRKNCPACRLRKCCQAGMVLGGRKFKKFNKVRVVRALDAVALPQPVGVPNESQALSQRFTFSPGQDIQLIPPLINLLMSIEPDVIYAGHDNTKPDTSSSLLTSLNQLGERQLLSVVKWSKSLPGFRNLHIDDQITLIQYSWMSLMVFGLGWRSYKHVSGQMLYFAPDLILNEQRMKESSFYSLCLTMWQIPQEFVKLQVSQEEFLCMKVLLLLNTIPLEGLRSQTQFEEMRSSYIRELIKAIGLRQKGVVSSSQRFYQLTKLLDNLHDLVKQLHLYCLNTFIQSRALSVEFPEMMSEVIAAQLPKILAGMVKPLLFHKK
Outline: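 HEK293T PR-UAS-bla, 2% CS-FBS; 6 hr preincubation, cpd/DMSO pinned, 16 hr 37C/5% CO2; LiveBLAzer B/G 2 hr RT; FRET ch2/ch1 ratio, agonist direction vs DMSO. Viability by CellTiter-Glo in same wells.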

PGR (gene 5241) [10] = target: PGR (gene 5241) (UniProt P06401); assay: TOX21_PR_BLA_Followup_Antagonist_ratio: Tox21 HEK293 Progesterone Receptor (PR) Antagonism Beta-lactamase Follow-Up Assay, Ratio (AID 2283934)
Outline: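 HEK293T PR-UAS-bla, 2% CS-FBS; 6 hr plating, then cpd + R5020 (1 nM final), 16 hr 37C/5% CO2. B/G FRET substrate 2 h RT. Ratio ch2/ch1 vs DMSO; CellTiter-Glo viability multiplexed, autofluorescence checked.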

[11] = TOX21_PR_BLA_Followup_Agonist_viability: Viability Assessment in the Tox21 HEK293 Progesterone Receptor (PR) Agonism Beta-lactamase Follow-Up Assay (AID 2283935);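 further: signal loss means lower viability so actives are cytotoxic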
Outline: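 HEK293T PR-UAS-bla, 3,000 cells/well, 2% CS-FBS; 6 hr pre-incubation; cpd in DMSO, 16 hr 37C; LiveBLAzer 2 hr RT, then CellTiter-Glo 30 min RT, luminescence. Decrease = lost viability.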

[12] = TOX21_PR_BLA_Followup_Antagonist_viability: Viability Assessment in the Tox21 HEK293 Progesterone Receptor (PR) Antagonism Beta-lactamase Follow-Up Assay (AID 2283936);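 further: hits lower the luminescence signal meaning cytotoxicity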
Outline: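 PR-UAS-bla HEK293T cells (3,000/well, 2% charcoal-stripped FBS) given compound plus R5020 agonist, 16 h at 37C. CellTiter-Glo added after bla read, 30 min at room temperature; luminescence loss indicates cytotoxicity.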

PGR (gene 5241) [13] = target: PGR (gene 5241) (UniProt P06401); assay: TOX21_PR_LUC_Followup_Agonist: Tox21 HEK293 Progesterone Receptor (PR) Agonism Luciferase Follow-Up Assay (AID 2283937; active means hit-call score of the fitted dose curve at least 0.9, where 1 is the maximum; inactive means score below 0.9)
Outline: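 Cells: HEK293-PR-A-luc, 3,000/well, 10% charcoal-stripped FBS assay medium. Compound added after 5 h; 16 h, 37C, 0% CO2. ONE-Glo luciferase, luminescence. Positive fit vs DMSO.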

PGR (gene 5241) [14] = target: PGR (gene 5241) (UniProt P06401); assay: TOX21_PR_LUC_Followup_Antagonist: Tox21 HEK293 Progesterone Receptor (PR) Antagonism Luciferase Follow-Up Assay (AID 2283938);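 further: curve fitted upward as signal gain over DMSO baseline despite antagonist label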
Outline: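 A follow-up to the PR bla screen using HEK293-PR-A-luc cells, multiplexed with cell viability to flag cytotoxicity. Reporter luminescence after 16 h compound exposure was analysed relative to DMSO.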

[15] = TOX21_PR_LUC_Followup_Agonist_viability: Viability Assessment in the Tox21 HEK293 Progesterone Receptor (PR) Agonism Luciferase Follow-Up Assay (AID 2283941);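 further: loss of signal means cytotoxicity so actives lower viability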
Outline: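 Cells were kept 5 days in charcoal-stripped serum medium before plating HEK293-PR-A-luc at 3,000 cells/well. After 5 h they received DMSO-dissolved compound and incubated 16 h at 37C. Viability was taken from CellTiter-Glo ATP luminescence.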

Measured: AC50

CC(C)CCON=O
inactive: [1] | [2] | [3] | [4] | [5] | [6]

CCNC1(c2cccs2)CCCCC1=O (configuration not stated)
inactive: [1] | [2] | [3] | [4] | [5]

O=C(O)c1ccc2[nH]cc(CCCCN3CC=C(c4ccccc4)CC3)c2c1
inactive: [1] | [2] | [3] | [4] | [5] | [6]

COc1ccc2c(c1OC)CN1CCc3cc4c(cc3C1C2)OCO4 (configuration not stated)
active: PGR (gene 5241) [10] 5.55 µM | PGR (gene 5241) [14] 11.5 µM
inactive: [1] | [2] | [3] | [4] | [7] | [8] | PGR (gene 5241) [9] | [11] | [12] | PGR (gene 5241) [13] | [15]

O=[Se]=O
active: [1] 16.1 µM | [2] 2.8 µM | [3] 7.66 µM | [4] 0.777 µM | [7] 21 µM | [6] 4.23 µM

C(CCOCC1CO1)COCC1CO1 (configuration not stated)
inactive: [1] | [2] | [3] | [5] | [8]
active: [4] 65.2 µM

NC1(c2ccccc2)CCCCC1
inactive: [1] | [2] | [3] | [4] | [5] | [8] | [6]

CC[N+](C)(CC)CCOC(=O)C(O)(c1ccccc1)c1ccccc1
inactive: [1] | [2] | [3] | [4] | [5] | [8] | [6]

COC(=O)C(c1ccccc1)C1CCCCN1 (configuration not stated)
inactive: [1] | [2] | [3] | [4] | [5] | [6]
